Source: PubChem BioAssay (NCI)
Compounds without any hit were thinned out: in the full panel of roughly 83,000, 20% have a hit.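 Activity criterion: percent growth below 10, measured after cells in 96-well plates were exposed to a single compound concentration for 48 hours.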 Activity calls are given as the source filed them.

Experiments:
Assay in all cases: NCI-60 one-dose screen, 48 h (100 = growth as untreated, 0 = no growth, -100 = all killed)
Conditions in all cases: 10 µM unless noted
SK-MEL-2 melanoma = system: SK-MEL-2 melanoma
EKVX NSCLC = system: EKVX NSCLC
SN12C renal = system: SN12C renal
TK-10 renal = system: TK-10 renal
ACHN renal = system: ACHN renal
CAKI-1 renal = system: CAKI-1 renal
CCRF-CEM leukemia = system: CCRF-CEM leukemia
MOLT-4 leukemia = system: MOLT-4 leukemia
SR leukemia = system: SR leukemia
RPMI-8226 leukemia = system: RPMI-8226 leukemia
OVCAR-5 ovarian = system: OVCAR-5 ovarian
OVCAR-4 ovarian = system: OVCAR-4 ovarian
SK-OV-3 ovarian = system: SK-OV-3 ovarian
IGROV1 ovarian = system: IGROV1 ovarian
OVCAR-3 ovarian = system: OVCAR-3 ovarian
HS 578T breast = system: HS 578T breast
NCI/ADR-RES ovarian = system: NCI/ADR-RES ovarian
UO-31 renal = system: UO-31 renal
A498 renal = system: A498 renal
OVCAR-8 ovarian = system: OVCAR-8 ovarian

Measured: growth

O=C(Nc1nc(-c2ccc(Cl)cc2)cs1)c1cc(-c2ccc(Br)cc2)nc2ccc(Cl)cc12
active: NCI/ADR-RES ovarian 8.07%
inactive: SK-MEL-2 melanoma 22.8% | EKVX NSCLC 77.3% | SN12C renal 35.8% | TK-10 renal 130% | ACHN renal 63.6% | CAKI-1 renal 81.4% | CCRF-CEM leukemia 39.2% | MOLT-4 leukemia 18.5% | SR leukemia 15.4% | RPMI-8226 leukemia 16.1% | OVCAR-5 ovarian 106% | OVCAR-4 ovarian 47.3% | SK-OV-3 ovarian 86.6% | IGROV1 ovarian 30.8% | OVCAR-3 ovarian 10% | HS 578T breast 49.4%

C/C(=C\CCc1ccoc1)CC/C=C(\C)CCCN1CCSCC1
inactive: SK-MEL-2 melanoma 85.5% | SN12C renal 76.7% | UO-31 renal 62.4% | TK-10 renal 84.9% | ACHN renal 83.8% | CAKI-1 renal 80.7% | A498 renal 38.2% | CCRF-CEM leukemia 62.9% | MOLT-4 leukemia 79.6% | SR leukemia 45.6% | RPMI-8226 leukemia 38.2% | OVCAR-8 ovarian 89.8% | OVCAR-5 ovarian 70.1% | OVCAR-4 ovarian 75.3% | SK-OV-3 ovarian 84.6% | IGROV1 ovarian 93.7% | OVCAR-3 ovarian 44.4% | HS 578T breast 98.1% | NCI/ADR-RES ovarian 73.8%

c1ccc(COc2ccc(Nc3ncnc4c3cnn4-c3ccccc3)cc2)cc1
inactive: SK-MEL-2 melanoma 115% | SN12C renal 97.4% | UO-31 renal 79.6% | TK-10 renal 111% | ACHN renal 104% | CAKI-1 renal 99.1% | A498 renal 77.9% | CCRF-CEM leukemia 80.8% | MOLT-4 leukemia 93.1% | SR leukemia 91.9% | RPMI-8226 leukemia 96.5% | OVCAR-8 ovarian 113% | OVCAR-5 ovarian 98.9% | OVCAR-4 ovarian 91.3% | SK-OV-3 ovarian 108% | IGROV1 ovarian 100% | OVCAR-3 ovarian 113% | HS 578T breast 109% | NCI/ADR-RES ovarian 107%

O=C(NC1CCCCC1)c1ccc(Nc2ncnc3c2cnn3-c2ccccc2)cc1
inactive: SK-MEL-2 melanoma 79.1% | SN12C renal 19% | UO-31 renal 57.7% | TK-10 renal 51% | ACHN renal 54.3% | CAKI-1 renal 62.3% | A498 renal 50.4% | CCRF-CEM leukemia 64.9% | MOLT-4 leukemia 89.5% | SR leukemia 67.5% | RPMI-8226 leukemia 89.5% | OVCAR-5 ovarian 80.3% | OVCAR-4 ovarian 30.3% | SK-OV-3 ovarian 54% | IGROV1 ovarian 71.1% | OVCAR-3 ovarian 87.4% | NCI/ADR-RES ovarian 74.2%
active: HS 578T breast 0.218%

CCOc1cc(/C=C/C(=O)C(C(=O)/C=C/c2ccc(OC(=O)CNc3nc4ccccc4[nH]3)c(OCC)c2)C(=O)CNc2nc3ccccc3[nH]2)ccc1OC(=O)CNc1nc2ccccc2[nH]1
inactive: SK-MEL-2 melanoma 13.2% | TK-10 renal 31.8% | OVCAR-5 ovarian 11.5% | OVCAR-4 ovarian 26.9% | SK-OV-3 ovarian 29.4% | NCI/ADR-RES ovarian 24.3%
active: EKVX NSCLC -3.49% | SN12C renal -22.9% | ACHN renal -45.6% | CAKI-1 renal -12.2% | A498 renal -9.48% | RPMI-8226 leukemia -74.4% | IGROV1 ovarian -33.2% | OVCAR-3 ovarian -2.21% | HS 578T breast -4.12%

COc1ccc(NC(=O)[C@@H]2C[C@H]2c2ccccc2)c(C(N)=O)c1
inactive: SK-MEL-2 melanoma 89.9% | SN12C renal 96% | UO-31 renal 87.9% | TK-10 renal 96% | ACHN renal 102% | CAKI-1 renal 103% | A498 renal 98.1% | CCRF-CEM leukemia 94% | MOLT-4 leukemia 92.4% | SR leukemia 77.6% | RPMI-8226 leukemia 100% | OVCAR-8 ovarian 99.1% | OVCAR-5 ovarian 102% | OVCAR-4 ovarian 107% | SK-OV-3 ovarian 102% | OVCAR-3 ovarian 98.9% | HS 578T breast 102% | NCI/ADR-RES ovarian 99%
active: IGROV1 ovarian -8.06%

Cc1cc(Br)c(C)cc1Br
inactive: SK-MEL-2 melanoma 100% | SN12C renal 108% | UO-31 renal 91.3% | TK-10 renal 105% | ACHN renal 102% | CAKI-1 renal 95.2% | A498 renal 77.7% | CCRF-CEM leukemia 94.4% | MOLT-4 leukemia 87.3% | SR leukemia 83.7% | RPMI-8226 leukemia 103% | OVCAR-8 ovarian 101% | OVCAR-5 ovarian 103% | OVCAR-4 ovarian 103% | SK-OV-3 ovarian 92.7% | IGROV1 ovarian 137% | OVCAR-3 ovarian 103% | HS 578T breast 105% | NCI/ADR-RES ovarian 112%

Cc1cc(-c2ccccc2)cc(C)n1
inactive: SK-MEL-2 melanoma 98.1% | EKVX NSCLC 116% | UO-31 renal 78.6% | TK-10 renal 103% | ACHN renal 106% | CAKI-1 renal 103% | A498 renal 116% | CCRF-CEM leukemia 102% | MOLT-4 leukemia 100% | SR leukemia 99.4% | OVCAR-8 ovarian 106% | OVCAR-5 ovarian 108% | OVCAR-4 ovarian 99.7% | SK-OV-3 ovarian 109% | IGROV1 ovarian 102% | OVCAR-3 ovarian 127% | HS 578T breast 111% | NCI/ADR-RES ovarian 110%

C[C@@H]1[C@H]2[C@H](C=C3[C@@H]4CC[C@H]5Cc6nc7c(nc6C[C@]5(C)[C@H]4C[C@@H](O)[C@@]32C)C[C@@H]2CC[C@H]3C4=C[C@@H]5O[C@@]6(CC[C@](C)(CO)O6)[C@@H](C)[C@@]5(O)[C@@]4(C)[C@H](O)C[C@@H]3[C@@]2(C)C7)O[C@]12CCC(C)(C)O2
inactive: SK-MEL-2 melanoma 30.8% | EKVX NSCLC 21.8% | SN12C renal 67.9% | ACHN renal 42.5% | OVCAR-8 ovarian 50.9% | OVCAR-4 ovarian 55.5% | IGROV1 ovarian 38.6% | OVCAR-3 ovarian 50% | NCI/ADR-RES ovarian 54%
active: A498 renal -72.6% | CCRF-CEM leukemia 2.79% | MOLT-4 leukemia -21.1% | SR leukemia 2.45% | RPMI-8226 leukemia -29.9% | OVCAR-5 ovarian 8.43% | SK-OV-3 ovarian 9.45% | HS 578T breast -4.77%

O=C1C(=O)/C(=C/c2ccccc2)CCCCCC/C1=C/c1ccccc1
inactive: SK-MEL-2 melanoma 105% | SN12C renal 79.8% | UO-31 renal 30.9% | TK-10 renal 115% | ACHN renal 88.5% | CAKI-1 renal 82.1% | A498 renal 78.6% | MOLT-4 leukemia 10.2% | OVCAR-8 ovarian 29.9% | OVCAR-5 ovarian 114% | OVCAR-4 ovarian 60.9% | SK-OV-3 ovarian 98.2% | OVCAR-3 ovarian 21% | HS 578T breast 81.4% | NCI/ADR-RES ovarian 80.1%
active: CCRF-CEM leukemia 4.29% | SR leukemia -13.5% | RPMI-8226 leukemia -33.5% | IGROV1 ovarian 5%

O=c1sc2ncnc3ncn1c32
inactive: SK-MEL-2 melanoma 81.9% | SN12C renal 85% | UO-31 renal 52.6% | TK-10 renal 26.9% | ACHN renal 80.3% | CAKI-1 renal 43.1% | A498 renal 101% | CCRF-CEM leukemia 54.8% | MOLT-4 leukemia 35.9% | SR leukemia 33.2% | RPMI-8226 leukemia 25.6% | OVCAR-8 ovarian 78.3% | OVCAR-5 ovarian 65.3% | OVCAR-4 ovarian 48.7% | SK-OV-3 ovarian 22.8% | IGROV1 ovarian 96% | OVCAR-3 ovarian 17.6% | HS 578T breast 72.7% | NCI/ADR-RES ovarian 70.1%

C/C(=C\CCc1ccoc1)CC/C=C(\C)CCCC1COC(=O)C1 (stereo unspecified)
inactive: SK-MEL-2 melanoma 100% | SN12C renal 94.8% | UO-31 renal 78.8% | TK-10 renal 114% | ACHN renal 97.5% | CAKI-1 renal 94.4% | A498 renal 91.3% | CCRF-CEM leukemia 93% | MOLT-4 leukemia 92.2% | SR leukemia 100% | RPMI-8226 leukemia 97.1% | OVCAR-8 ovarian 95.6% | OVCAR-5 ovarian 101% | OVCAR-4 ovarian 87.6% | SK-OV-3 ovarian 101% | IGROV1 ovarian 96.1% | OVCAR-3 ovarian 105% | HS 578T breast 97.5% | NCI/ADR-RES ovarian 101%

Cc1nn2c(/C=C3/C(=O)Nc4cc(Cl)ccc43)c(-c3ccccc3)nc2s1
inactive: A498 renal 80.2% | MOLT-4 leukemia 13.1% | SR leukemia 15.1% | OVCAR-5 ovarian 52.8% | SK-OV-3 ovarian 73.6% | NCI/ADR-RES ovarian 24.2%
active: SK-MEL-2 melanoma 0.603% | SN12C renal -1.6% | UO-31 renal -72.3% | TK-10 renal -55.3% | ACHN renal -26.5% | CAKI-1 renal -50.4% | CCRF-CEM leukemia -14% | RPMI-8226 leukemia -19.6% | OVCAR-8 ovarian -25.2% | OVCAR-4 ovarian -85.6% | IGROV1 ovarian -23.5% | OVCAR-3 ovarian -71.6% | HS 578T breast -0.41%

NC(=O)c1cc(Cl)ccc1NC(=O)c1ccccc1-c1ccccc1
active: SK-MEL-2 melanoma -12.2% | CCRF-CEM leukemia 7.4% | SR leukemia 5.82% | OVCAR-3 ovarian -30.7%
inactive: SN12C renal 51.9% | UO-31 renal 30.7% | TK-10 renal 41.6% | ACHN renal 34.9% | CAKI-1 renal 26.4% | A498 renal 27.5% | MOLT-4 leukemia 13.3% | RPMI-8226 leukemia 19% | OVCAR-8 ovarian 32% | OVCAR-5 ovarian 54.4% | OVCAR-4 ovarian 48.3% | SK-OV-3 ovarian 33.1% | IGROV1 ovarian 30% | HS 578T breast 33.8% | NCI/ADR-RES ovarian 20.7%

N#Cc1c(NC(=O)c2ccco2)[n+]([O-])c2ccccc2[n+]1[O-]
inactive: SK-MEL-2 melanoma 92.9% | EKVX NSCLC 98.7% | SN12C renal 93.4% | TK-10 renal 133% | CAKI-1 renal 110% | A498 renal 117% | MOLT-4 leukemia 85.3% | RPMI-8226 leukemia 447% | OVCAR-5 ovarian 89.7% | OVCAR-4 ovarian 109% | SK-OV-3 ovarian 110% | OVCAR-3 ovarian 115% | HS 578T breast 98% | NCI/ADR-RES ovarian 116%
active: IGROV1 ovarian -49.8%

COc1cnc2c(c1)C(=O)c1c-2n(CCCN2CCOCC2)c(=O)c2cc(F)ccc12
inactive: SK-MEL-2 melanoma 21.4% | EKVX NSCLC 17.7% | SN12C renal 12.4% | OVCAR-4 ovarian 15.7% | IGROV1 ovarian 12.2% | HS 578T breast 12.5%
active: ACHN renal -66.9% | A498 renal -24% | CCRF-CEM leukemia 1.77% | MOLT-4 leukemia -18.5% | SR leukemia 1.17% | RPMI-8226 leukemia -19.2% | OVCAR-8 ovarian 0.87% | OVCAR-5 ovarian -13.2% | SK-OV-3 ovarian -25.1% | OVCAR-3 ovarian -29.9% | NCI/ADR-RES ovarian 4.01%

N/C(=N\C(N)=N\c1nc2ccccc2s1)c1ccnc(Cl)c1
inactive: SK-MEL-2 melanoma 29% | EKVX NSCLC 51.3% | SN12C renal 57.6% | TK-10 renal 75.7% | ACHN renal 47.8% | CAKI-1 renal 21.6% | CCRF-CEM leukemia 19.2% | MOLT-4 leukemia 33.6% | SR leukemia 18.9% | RPMI-8226 leukemia 15.2% | OVCAR-8 ovarian 39.5% | OVCAR-5 ovarian 57.9% | OVCAR-4 ovarian 79.1% | SK-OV-3 ovarian 48.5% | IGROV1 ovarian 37.2% | HS 578T breast 25.7% | NCI/ADR-RES ovarian 18.3%
active: OVCAR-3 ovarian 4.62%
